From PubChem BioAssay (EPA / NIEHS) come the findings set out here.

The source made the active and inactive calls. How the source made its calls: active means hit-call score of the fitted dose curve at least 0.9, where 1 is the maximum; inactive means score below 0.9.

Read-out in this test: Pro-epidermal growth factor (Homo sapiens) (UniProt P01133)
The experiment in a line: LTEA_HepaRG_EGF: Life Technologies and Expression Analysis (LTEA) Assay for Epidermal growth factor (EGF) using HepaRG (AID 2283489). The note with it: mRNA level, 48 h; actives raise or lower the signal. As to the method: LTEA_HepaRG is a cell based, multiplexed-readout assay that uses HepaRG, a human liver cell line, with measurements taken at 48 hours after chemical dosing on a 96-well plate.LTEA_HepaRG_EGF is one of 102 assay component(s) measured in the LTEA HepaRG cell culture assay. It is a marker of Cell proliferation, survival, death.Data from the assay component LTEA_HepaRG_EGF was analyzed into 1 endpoint. This assay endpoint, LTEA_HepaRG_EGF, was analyzed with bidirectional fitting relative to DMSO as the negative control and baseline of activity. Using a type of inducible reporter, measures of mRNA induction for gain or loss-of-signal activity can be used to understand regulation of transcription factor activity. To generalize the intended target to other relatable targets, this assay endpoint is annotated to the growth factor intended target family, where the subfamily is EGF-like domain.
A total of 1060 chemcials from the ToxCast library were tested in eight-point concentration-response experiments. Cell culture and cytotoxicity assays were conducted at Thermo Fisher Scientific's Custom Services facility (Madison, WI). A single lot of human HepaRG cells (Thermo Fisher Scientific, Frederick, MD) was used for the cell culture experiments. 96-well format collagen type I coated plates of human HepaRG cells were prepared using established methods. Briefly, cryopreserved HepaRG cells were thawed, plated at a density of approximately 100,000 cells/well in HepaRG Thaw, Plate, and General Purpose media (HPRG770, Thermo Fisher Scientific), and incubated for 48 hours. 0.5% DMSO was selected as vehicle control to balance the requisite need of DMSO in HepaRG cultures to maintain differentiation (for example, baseline metabolism, proportions of hepatocytes vs. cholangiocytes), while enabling further hepatic receptor pathway activation (for example, PXR and CAR) in response to chemical exposure. 48 hours after plating, the culture medium was replaced with HepaRG Serum-Free Incudtion Media. Cells were exposed to each test chemical in duplicate and maintained in CO2 incubators for another 48 hours. Chemical plates were thawed to room temperature and 200x concentrations of treatment groups were prepared. 8-point conentration-reponse curves were made with the highest exposure at 100 uM, followed by half-log dilutions, all in 0.5% DMSO. Each test plate contained variouse controls, induction positive controls (1mM phenobarbital), cytotoxicity positive controls ([…] aflatoxin B1), vehicle controls (0.5% DMSO), and total lysis controls (0.5% DMSO). Cell morphology images were taken using an Essen IncuCyte FLR automated microscope, with six 96-well plates imaged in about 24 minutes. Images were captured and exported and JPEG files. Spent culture media was transfered to black-well plates for the LDH assay, and remaining media was sorted at -80 C for later use. Cells were treated with RLT buffer and frozen until shipped for gene expression analysis. Total RNA was isolated from the cell suspension in 75 uL of Buffer RLT (Qiagen, Germantown, MD 20874) by Quintiles/Expression Analysis (Durham, NC) using a custom isolation procedure. Total RNA from each plate well was transferred to a preamplification plate. Fluidigm's 96.96 Dynamic ArrayTM (Fluidigm, Amsterdam, the Netherlands) technology was used for gene expression analyses by quantitative reverse transcription polymerase chain reaction (qRT-PCR, performed by Quintiles/Expression Analysis, Durham, NC)89. Standard TaqManTM Assays (Applied Biosystems/ThermoFisher Scientific, Foster City, CA) were used to assess the expression of 93 genes selected based on their selectivity and sensitivity to important hepatic receptors known to be modulated by environmental chemicals; importance in human hepatocyte functionality; and hepatotoxicity. […]
In the case of `CCCCCCCCCCCCOS(=O)(=O)O`, the result was inactive.

`CN(C)CCOC(c1ccccc1)c1ccccc1`: the molecule was called inactive.

With `Cc1[nH]nc2c1N=C(c1ccccc1Cl)c1cc([N+](=O)[O-])ccc1N2`, the molecule was classed as inactive.

Regarding `CCCCc1oc2ccccc2c1C(=O)c1cc(I)c(OCCN(CC)CC)c(I)c1`, the call was inactive.

Regarding `CS(=O)(=O)c1ccc([C@@H](CC2CCCC2)C(=O)Nc2cnccn2)cc1Cl`, the molecule was called inactive.

With `CCC(C)c1ccccc1O` (stereo unspecified), the molecule was classed as inactive.

On to `CCCCC=O`, for which the result was inactive.

With `O=C(c1ccccc1)c1ccccc1`, the result was inactive.

For `OCC(CO)(CBr)CBr`, the outcome was inactive.

Consider `CC(=O)Nc1ccc(O)cc1`, for which the molecule was classed as inactive.

What is called AC50 is the midpoint of the concentration-response curve, whichever way the signal moves. Turning to `N=C(N)c1ccc(OCCCCCOc2ccc(C(=N)N)cc2)cc1`, the AC50 was 22.2 µM (active).

In the case of `CCCCC(CC)C(=O)O` (stereo unspecified), the result was inactive.

In the case of `O=C1NS(=O)(=O)c2ccccc21`, the result was inactive.

Turning to `CCCCCCCCCCCCCCC`, the molecule was classed as inactive.

For `O=C(CCCN1CCC(O)(c2ccc(Cl)cc2)CC1)c1ccc(F)cc1`, the outcome was inactive.

With `CN(Cc1cnc2nc(N)nc(N)c2n1)c1ccc(C(=O)N[C@@H](CCC(=O)O)C(=O)O)cc1`, the molecule was called inactive.
